Here are results for 30 compounds from the supplement of paper PMC13380429.

The test system of assay [1] is Vero E6 infected with SARS-CoV-2. The experiment in a line: morphology score (similarity to uninfected cells); higher = more like uninfected cells. The following applies: 24 h.
For assay [2] the test system is unchanged. Description: SARS-CoV-2 infection rate relative to infected DMSO; higher = more infection, active = 60 or less. The following applies: 24 h.

In the case of `COc1ccc2c(c1)C(=O)N(CCc1ccc(S(=O)(=O)NC(=O)NC3CCCCC3)cc1)C(=O)C2(C)C` [gliquidone] (10 µM), in assay [1], the morphology score came out at 0.283. Further, the SARS-CoV-2 infection rate in assay [2] was 98.5% (inactive).
For the compound `CO[C@H]1O[C@@H]2O[C@@]3(C)CC[C@H]4[C@H](C)CC[C@@H]([C@H]1C)[C@@]24OO3` [artemether] (10 µM), in assay [1], the morphology score came out at 0.0275. Further, the SARS-CoV-2 infection rate in assay [2] is 105% (inactive).
The compound `C[C@@H](O)[C@@H]1NC(=O)[C@H](CCCCN)NC(=O)[C@@H](Cc2c[nH]c3ccccc23)NC(=O)[C@H](Cc2ccccc2)NC(=O)[C@@H](NC(=O)[C@H](N)Cc2ccccc2)CSSC[C@@H](C(=O)N[C@H](CO)[C@@H](C)O)NC1=O` [octreotide] (10 µM) returned a morphology score in assay [1] of 0.0589. In assay [2], the SARS-CoV-2 infection rate is 102% (inactive).
On the same counts, the results for `Clc1cccc(-c2nnnn2Cc2cccnc2)c1Cl` (10 µM) are 0.0426 and 99.5% (inactive).
In turn, `Nc1ccc(S(=O)(=O)Nc2nccs2)cc1` [sulfathiazole] (10 µM) came in with a morphology score in assay [1] of 0.0413. Besides, the SARS-CoV-2 infection rate in assay [2] is 114% (inactive).
For `CCOC(=O)C1=C(N)Oc2ccc(Br)cc2C1C(C#N)C(=O)OCC` (stereo not given) (10 µM), in assay [1], the morphology score was 0.0924. Further, the SARS-CoV-2 infection rate in assay [2] is 108% (inactive).
On the same counts, the results for `CCOC(=O)c1ncn2c1CN(C)C(=O)c1cc(F)ccc1-2` [flumazenil] (10 µM) are 0.0898 and 88.5% (inactive).
For `CCc1nc(C)ccc1O` [emoxipin] (10 µM), in that order: 0.143 and 99.5% (inactive).
Take `O=C(CCN1CCN(C(=O)OCc2cc(Cl)cc(Cl)c2)CC1)c1ccc2[nH]c(=O)oc2c1` (10 µM): in assay [1], the morphology score was 0.127. The SARS-CoV-2 infection rate in assay [2] is 99.5% (inactive).
For `CN1CCN(CC(=O)N2c3ccccc3C(=O)Nc3cccnc32)CC1` [pirenzepine] (10 µM), in that order: -0.00972 and 108% (inactive).
For `CCCCOc1ccc(OCCCN2CCOCC2)cc1` [pramoxine] (10 µM), in that order: -0.0144 and 106% (inactive).
For the compound `COc1cc(Cc2cnc(N)nc2N)cc(OC)c1OC` [trimethoprim] (10 µM), the morphology score in assay [1] is -0.0548. For the same compound, the SARS-CoV-2 infection rate in assay [2] was 98.5% (inactive).
In assay [1], `CC1(C)C(=O)NC2=C1C(=O)C(=O)c1ccccc12` (0.833333 µM) had a morphology score of -0.0548. For the same compound, the SARS-CoV-2 infection rate in assay [2] is 114% (inactive).
On the same counts, the results for `NC(=O)[C@@H](CC1CC1)[C@@H](CCC(F)(F)F)C(=O)N[C@H]1N=C(c2ccccc2)c2cccc(F)c2NC1=O` (10 µM) are 0.179 and 102% (inactive).
In the case of `COc1ccc(OC)c(C(O)C(C)N)c1` (stereo not given) [methoxamine] (10 µM), the morphology score in assay [1] was -0.12. For the same compound, the SARS-CoV-2 infection rate in assay [2] was 108% (inactive).
As for `Cc1sc2c(c1C)C(c1ccc(Cl)cc1)=N[C@@H](CC(=O)Nc1ccc(O)cc1)c1nnc(C)n1-2` (10 µM), in assay [1], the morphology score is -0.169. The SARS-CoV-2 infection rate in assay [2] was 114% (inactive).
On the same counts, the results for `CC(C)(c1ccc(O)cc1)c1ccc(O)cc1` [bisphenol-A] (10 µM) are 0.0642 and 106% (inactive).
On the same counts, the results for `CC(C)(CO)c1cc2cc(NC(=O)C3(c4ccc5c(c4)OC(F)(F)O5)CC3)c(F)cc2n1C[C@@H](O)CO` [tezacaftor] (10 µM) are -0.0125 and 108% (inactive).
On the same counts, the results for `C=C1/C(=C\C=C2/CCC[C@]3(C)[C@@H]([C@H](C)CCCC(C)(C)O)CC[C@@H]23)C[C@@H](O)C[C@@H]1O` [calcitriol] (10 µM) are 0.098 and 108% (inactive).
On to `COc1cc(C(=O)NC2CCN(C)CC2)c(F)cc1Nc1ncc2c(n1)N(C1CCCC1)CC(F)(F)C(=O)N2C` (0.833333 µM), for which, in assay [1], the morphology score was -0.193. Further, the SARS-CoV-2 infection rate in assay [2] is 100% (inactive).
Turning to `CCCN(CCC)C1Cc2cc(OC)c(OC)cc2C1` (10 µM), the morphology score in assay [1] is 0.231. Also, in assay [2], the SARS-CoV-2 infection rate is 109% (inactive).
For `O=Cc1cn(Cc2ccc(Cl)cc2)c2ccccc12` [oncrasin-1] (10 µM), the morphology score in assay [1] was 0.108. Also, the SARS-CoV-2 infection rate in assay [2] was 110% (inactive).
On the same counts, the results for `CN1C(C)(C)CCCC1(C)C` [pempidine] (10 µM) are 0.0949 and 96% (inactive).
`Cc1nc2ccc(-n3ncc(C(=O)c4cc5ccccc5[nH]4)c3N)cc2[nH]1` (0.833333 µM) yielded a morphology score in assay [1] of 0.131. The SARS-CoV-2 infection rate in assay [2] was 101% (inactive).
On the same counts, the results for `CC[C@H](C)[C@H](NC(=O)[C@H](Cc1ccc(O)cc1)NC(=O)[C@@H](NC(=O)[C@H](CCCNC(=N)N)NC(=O)[C@@H](N)CC(=O)O)C(C)C)C(=O)N[C@@H](Cc1c[nH]cn1)C(=O)N1CCC[C@H]1C(=O)O` (10 µM) are 0.109 and 104% (inactive).
For `COc1ccc2[nH]c(SCc3ncc(C)c(OC)c3C)nc2c1` [omeprazole-sulfide] (10 µM), in that order: 0.191 and 104% (inactive).
Regarding `CC(C)N1Cc2cc(S(C)(=O)=O)ccc2N(CCN2CC=C(c3c[nH]c4cc(F)ccc34)CC2)S1(=O)=O` (10 µM), in assay [1], the morphology score turned out to be 0.178. In addition, the SARS-CoV-2 infection rate in assay [2] was 97.5% (inactive).
On the same counts, the results for `CC1(C)[C@@H](O)CC[C@]2(C)[C@H]3C(=O)C=C4[C@@H]5C[C@@](C)(C(=O)O)CC[C@]5(C)CC[C@@]4(C)[C@]3(C)CC[C@@H]12` [enoxolone] (10 µM) are 0.00688 and 110% (inactive).
On the same counts, the results for `Cc1[nH]c2ccc(Cl)cc2c1C1=CCNCC1` (10 µM) are 0.432 and 76% (inactive).
For `C/C=C(/C)C(=O)O[C@H]1C(C)=C[C@]23C(=O)[C@@H](C=C(CO)[C@@H](O)[C@]12O)[C@H]1[C@@H](C[C@H]3C)C1(C)C` [ingenol-mebutate] (0.833333 µM), in that order: -0.298 and 95% (inactive).
